Bioassay records (PubChem BioAssay)
Compounds with a hit are over-represented: about 4% of the library has one in this group of screens.
EWS-Fli block = EWS/Fli-driven NR0B1 reporter inhibitors, primary screen, A673 cells, NR0B1 luciferase, luminescence, MLPCN library; viability-normalised; inhibition, % at 12.6 µM; 350,000 tested, 0.67% active; AID 651661, 2012;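 active = mean inhibition of at least 50% after viability correction, with every replicate also passing that limit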;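 also: firefly luciferase signal divided by Alamar Blue viability fluorescence both relative to DMSO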
MITF act = activators of MITF-driven TRPM1 promoter reporter, primary screen, cell-based, SK-MEL-5, luciferase, single point; SK-MEL-5 TRPM1-promoter luciferase, 24 h; % of positive control, neutral wells = 0; activation, % at 12.5 µM; 300,000 tested, 0.75% active;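 active = mean activation of at least 80% with every replicate also reaching 80%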;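 also: 0% = neutral control wells and 100% = parthenolide positive control wells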
PAX8 reporter = inhibitors of PAX8-driven TPO luciferase reporter, primary screen, RMG-I cells, single concentration; inhibition, % at 12.6 µM; AID 652154, 2013; SteadyGlo, 24 h; 360,000 tested, 1.2% active;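 active = mean replicate inhibition at least 60% with every replicate also reaching 60%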;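 also: luciferase light reporting Pax8 driven TPO promoter activity; plate controls were median of neutral control wells for no effect and mitoxantrone controls for full effect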
esBAF inh = Bmi1 luciferase reporter increase in mESCs, primary screen, esBAF inhibitor project, mouse ES cells, Bmi1 luciferase knock-in, single point | 350,000 tested, 2% active | 24 h; 100% = twice the neutral-well signal | AID 602393, 2012 | reporter increase, % at 12.5 µM; in the data active = activation above about 40%;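 also: 0% = median of the plate's neutral control wells and 100% = double that signal; a rise in the Bmi1 reporter signal indicates esBAF inhibition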
Wnt bcat act = Wnt/beta-catenin pathway activators, primary screen, cell-based, plate reader, single point; Wnt/beta-catenin reporter cell assay, activator; activation, % at 9.35 µM; 300,000 tested, 1.2% active; AID 743398, 2014; in the data active = activation above about 30%, passing the limit was not always enough;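 also: 0% = neutral control wells and 100% = positive control wells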
TRPM1 prom inh = inhibitors of MITF-dependent TRPM1 promoter reporter, primary screen, cell-based, SK-MEL-5, single point, luciferase. SK-MEL-5 TRPM1 promoter luciferase, 24 h. inhibition, % at 12.5 µM. 330,000 tested, 0.83% active;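 active = mean inhibition across replicates of 60% or more, whatever share of single replicates reaches that level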
Active calls of the source: *; nt = no result shown.

SMILES	EWS-Fli block	MITF act	PAX8 reporter	esBAF inh	Wnt bcat act	TRPM1 prom inh
Clc1ccc(CSc2cc3c(nn2)-c2ccccc2CC3)cc1	nt	45	nt	52*	nt	-41
CC(OC(=O)c1ccc(-n2cnnn2)cc1)C(=O)Nc1ccc(F)c(F)c1F (stereo not drawn)	-6	1	0	-4	2	1
O=C(C[C@H]1CC[C@H]2[C@@H](COC[C@@H](O)CN2S(=O)(=O)c2ccc(F)cc2)O1)N1CCc2ccccc2C1	0	nt	15	1	nt	nt
COc1ccc(C(=O)Nc2ccc3c(c2)OC[C@@H](C)N(Cc2cocn2)C[C@@H](C)[C@@H](OC)CN(C)C3=O)cc1	-6	nt	-1	3	nt	nt
O=C(N/N=C/C(Cl)=C/c1ccccc1)c1ccco1	-90	80	-170	70*	12	-78
O=C(c1ccncc1)N1CC[C@@H]2[C@H](CO)Nc3ccc(Br)cc3[C@@H]21	18	nt	5	7	nt	nt
C/C=C/c1ccc2c(c1)O[C@@H](CN(C)Cc1ccncc1)[C@H](C)CN([C@H](C)CO)S2(=O)=O	14	nt	nt	1	nt	nt
CN1CCN(C(=O)C[C@H]2C=C[C@@H](NC(=O)Cc3ccccn3)[C@@H](CO)O2)CC1	4	nt	-8	-1	nt	nt
C[C@@H]1CCCCO[C@@H](CN(C)C(=O)NC2CCCCC2)[C@@H](C)CN([C@@H](C)CO)C(=O)c2cc(NC(=O)Nc3ccc(C(F)(F)F)cc3)ccc2O1	4	nt	74*	-9	nt	nt
CCOC(=O)c1cn[nH]c1NC(=S)Nc1ccc(Cl)cc1	-109	nt	-127	-7	36*	nt
CCCNC(=O)[C@@H]1[C@@H](CO)[C@@H]2Cn3c(ccc(/C=C/c4ccccc4)c3=O)[C@H]1N2C(=O)c1ccccc1	4	nt	nt	4	nt	nt
Cc1cccc(NC(=S)NC(=O)c2oc3ccccc3c2C)n1	-106	72	-169	49*	24	-70
Cc1ccc2nc(-c3ccc(NC(=S)NC(=O)C(C)C)cc3)sc2c1	-84	96*	nt	39	23	-101
O=C1N(c2ccccc2)C[C@@H]2C[C@@H](c3cc4ccccc4o3)N3CCC[C@@]123	39	-39	98*	nt	-8	40
S=C(c1ccc(-c2cc(Cl)ccc2Cl)o1)N1CCCCC1	nt	24	-23	nt	nt	-30
Cc1ccc(CSc2nnc(SCC(=O)N/N=C/c3ccc(C(=O)O)cc3)s2)cc1	60*	8	-14	-26	19	-5
COc1ccc2oc(=N)c(C(=O)Nc3ccc(Cl)cc3)cc2c1	-23	nt	-12	23	2	-21
O=C(Cn1ncc(Cl)c(Cl)c1=O)c1ccc2c(c1)OCCO2	7	nt	-26	nt	-2	50
COCC(=O)Nc1ccc2c(c1)[C@H]1C[C@@H](CC(=O)N[C@@H](C)c3ccccc3)O[C@@H](CO)[C@H]1O2	-2	nt	-5	2	nt	nt
COC(=O)[C@H]1[C@H](CO)[C@H]2Cn3c(ccc(/C=C/c4ccccc4)c3=O)[C@H]2N1C(=O)C1CCCC1	3	nt	nt	6	nt	nt
Cc1ccc(N=c2c([N+](=O)[O-])nn(-c3ccc4c(c3)OCCO4)n2O)cc1F	39	-33	7	nt	nt	34
Cc1ccc(/C=N/NC(=O)c2ccco2)s1	nt	44	nt	13	45*	-44
CC1CCc2c(C(=O)NCc3ccccn3)csc2C1 (stereo not drawn)	-101	43	-71	nt	15	-46
O=C(Cc1ccncc1)NCC[C@@H]1CC[C@H](NC(=O)C2CCCCC2)[C@@H](CO)O1	-4	nt	4	1	nt	nt
C[C@H]1CN([C@@H](C)CO)C(=O)c2cc(-c3ccccc3F)cnc2O[C@H]1CN(C)C(=O)c1cnccn1	-4	nt	5	0	nt	nt
Cc1ccc(C(=O)CSc2nnc(C3CC3)n2C2CC2)s1	-82	nt	-73	46*	25	nt
O=C1CN(Cc2ccccc2)C[C@H]2[C@H](c3ccc(-c4ccccc4F)cc3)[C@H](CO)N12	5	nt	7	nt	nt	nt
CC1(C)CC(=O)C(N=Nc2ccc(Br)cc2)=C(O)C1	-50	nt	15	nt	70*	nt
